# Source: paper PMC7862700, “An all-to-all approach to the identification of sequence-specific readers for epigenetic DNA modifications on cytosine”
# What was measured:
# Assay in all cases: DAPPL (digital affinity profiling via proximity ligation, sequencing); 10 mM Tris-HCl pH 7.5, 50 mM NaCl, 1 mM DTT, 4% glycerol, room temperature, 30 min; GST-TFs on glutathione beads, 16-mer random dsDNA library, 0.1% formaldehyde crosslink after washing; high values mean tight binding
# [1] = molecular target: T1, FEV (Homo sapiens, UniProt Q99581 1-238); details: protein: recombinant; tags: N-terminal GST; dsDNA, one strand shown
# T1 sequence: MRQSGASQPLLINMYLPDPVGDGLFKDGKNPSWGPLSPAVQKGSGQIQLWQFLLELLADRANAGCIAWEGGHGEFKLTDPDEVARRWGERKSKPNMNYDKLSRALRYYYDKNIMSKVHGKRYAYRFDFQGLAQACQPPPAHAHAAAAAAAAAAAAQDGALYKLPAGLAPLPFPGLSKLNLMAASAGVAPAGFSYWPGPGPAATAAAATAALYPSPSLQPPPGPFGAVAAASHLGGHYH
# Summary of the method: (§1)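 Sequencing on an Illumina NextSeq500 followed washing, crosslinking with 0.1% formaldehyde, proximity ligation (BsaI/T4 ligase, 1 h, 37 °C) and PCR amplification of pools that had been incubated for 30 min at room temperature with 200 nmole of a random double-stranded 16-mer DNA library in Tris/NaCl/DTT/glycerol buffer. Each pool held DNA-barcoded human transcription factors, expressed in yeast as GST fusions and captured on glutathione beads, plus a tag-only sample. Binding signal is a hexamer's read frequency for a factor divided by its frequency in the tag-only sample.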
# [2] = molecular target: ETV5 (Homo sapiens, UniProt P41161 1-510); details: protein: recombinant; tags: N-terminal GST; dsDNA, one strand shown
# Summary of the method: as §1
# [3] = molecular target: HSF1 (Homo sapiens, UniProt Q00613 1-529); details: protein: recombinant; tags: N-terminal GST; chain copies: 3; dsDNA, one strand shown
# Summary of the method: as §1
# [4] = molecular target: T2, SPIC (Homo sapiens, UniProt Q8N5J4 1-248); details: protein: recombinant; tags: N-terminal GST; dsDNA, one strand shown
# T2 sequence: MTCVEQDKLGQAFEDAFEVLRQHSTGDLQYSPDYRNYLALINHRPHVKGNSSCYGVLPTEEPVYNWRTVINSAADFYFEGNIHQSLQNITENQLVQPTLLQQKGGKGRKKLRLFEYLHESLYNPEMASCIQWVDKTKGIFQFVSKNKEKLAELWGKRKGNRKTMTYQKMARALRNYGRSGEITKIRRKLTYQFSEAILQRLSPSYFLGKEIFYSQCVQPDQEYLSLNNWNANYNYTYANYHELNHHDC
# Summary of the method: as §1
# [5] = molecular target: ELF4 (Homo sapiens, UniProt Q99607 1-663); details: protein: recombinant; tags: N-terminal GST; dsDNA, one strand shown
# Summary of the method: as §1
# [6] = molecular target: T3, ELK4 (Homo sapiens, UniProt P28324-2 1-405); details: protein: recombinant; tags: N-terminal GST; dsDNA, one strand shown
# T3 sequence: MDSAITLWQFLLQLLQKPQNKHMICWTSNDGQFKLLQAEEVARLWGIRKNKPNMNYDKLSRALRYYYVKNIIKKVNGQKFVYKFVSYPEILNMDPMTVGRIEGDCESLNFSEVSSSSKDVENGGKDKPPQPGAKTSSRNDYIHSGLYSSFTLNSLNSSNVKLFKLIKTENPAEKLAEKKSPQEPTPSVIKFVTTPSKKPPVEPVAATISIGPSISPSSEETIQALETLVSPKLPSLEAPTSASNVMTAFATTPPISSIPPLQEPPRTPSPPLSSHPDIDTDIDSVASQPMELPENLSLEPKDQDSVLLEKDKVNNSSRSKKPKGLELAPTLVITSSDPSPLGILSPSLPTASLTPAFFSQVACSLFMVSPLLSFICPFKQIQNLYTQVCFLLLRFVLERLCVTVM
# Summary of the method: as §1
# [7] = molecular target: T4, ETV2 (Homo sapiens, UniProt O00321 1-342); details: protein: recombinant; tags: N-terminal GST; dsDNA, one strand shown
# T4 sequence: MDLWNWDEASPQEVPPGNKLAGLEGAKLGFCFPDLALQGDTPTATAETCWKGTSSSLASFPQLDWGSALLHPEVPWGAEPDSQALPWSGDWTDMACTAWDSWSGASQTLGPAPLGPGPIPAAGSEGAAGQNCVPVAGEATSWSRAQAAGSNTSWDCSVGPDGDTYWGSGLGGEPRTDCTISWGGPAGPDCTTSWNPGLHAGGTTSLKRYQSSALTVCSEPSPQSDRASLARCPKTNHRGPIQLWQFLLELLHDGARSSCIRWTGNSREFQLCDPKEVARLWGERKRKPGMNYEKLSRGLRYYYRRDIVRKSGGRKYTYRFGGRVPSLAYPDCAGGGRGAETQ
# Summary of the method: as §1
# [8] = molecular target: T5, ELF3 (Homo sapiens, UniProt P78545 1-371); details: protein: recombinant; tags: N-terminal GST; dsDNA, one strand shown
# T5 sequence: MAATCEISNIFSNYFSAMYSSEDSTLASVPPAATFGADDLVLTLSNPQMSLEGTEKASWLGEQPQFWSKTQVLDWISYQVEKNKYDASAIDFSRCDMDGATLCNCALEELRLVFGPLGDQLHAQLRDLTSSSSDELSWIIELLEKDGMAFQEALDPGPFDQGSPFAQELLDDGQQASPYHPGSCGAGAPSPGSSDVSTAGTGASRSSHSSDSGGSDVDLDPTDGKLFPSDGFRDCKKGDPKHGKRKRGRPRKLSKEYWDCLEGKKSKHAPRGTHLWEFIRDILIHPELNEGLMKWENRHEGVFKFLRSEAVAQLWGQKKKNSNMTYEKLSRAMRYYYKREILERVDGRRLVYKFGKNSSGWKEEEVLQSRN
# Summary of the method: as §1
# [9] = molecular target: CRX (Homo sapiens, UniProt O43186 1-299); details: protein: recombinant; tags: N-terminal GST; dsDNA, one strand shown
# Summary of the method: as §1
# [10] = molecular target: ETV1 (Homo sapiens, UniProt P50549 1-477); details: protein: recombinant; tags: N-terminal GST; dsDNA, one strand shown
# Summary of the method: as §1
# [11] = molecular target: T6, ERF (Homo sapiens, UniProt P50548 1-548); details: protein: recombinant; tags: N-terminal GST; dsDNA, one strand shown
# T6 sequence: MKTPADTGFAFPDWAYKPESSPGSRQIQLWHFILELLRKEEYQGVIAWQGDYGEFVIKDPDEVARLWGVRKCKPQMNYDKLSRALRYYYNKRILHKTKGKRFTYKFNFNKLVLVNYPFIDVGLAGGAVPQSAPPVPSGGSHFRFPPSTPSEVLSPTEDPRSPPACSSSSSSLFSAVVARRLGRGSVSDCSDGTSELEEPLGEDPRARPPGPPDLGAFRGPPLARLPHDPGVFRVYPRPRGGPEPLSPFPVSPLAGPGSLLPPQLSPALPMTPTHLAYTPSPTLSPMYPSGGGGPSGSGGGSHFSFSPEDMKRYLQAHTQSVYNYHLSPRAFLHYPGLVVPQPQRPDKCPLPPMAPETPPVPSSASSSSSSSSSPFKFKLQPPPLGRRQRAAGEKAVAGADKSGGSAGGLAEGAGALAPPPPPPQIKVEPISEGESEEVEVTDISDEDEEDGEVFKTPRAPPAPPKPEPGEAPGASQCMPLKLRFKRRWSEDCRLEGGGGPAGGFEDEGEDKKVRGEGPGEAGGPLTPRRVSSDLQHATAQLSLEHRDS
# Summary of the method: as §1
# [12] = molecular target: T7, ETV3L (Homo sapiens, UniProt Q6ZN32 1-361); details: protein: recombinant; tags: N-terminal GST; dsDNA, one strand shown
# T7 sequence: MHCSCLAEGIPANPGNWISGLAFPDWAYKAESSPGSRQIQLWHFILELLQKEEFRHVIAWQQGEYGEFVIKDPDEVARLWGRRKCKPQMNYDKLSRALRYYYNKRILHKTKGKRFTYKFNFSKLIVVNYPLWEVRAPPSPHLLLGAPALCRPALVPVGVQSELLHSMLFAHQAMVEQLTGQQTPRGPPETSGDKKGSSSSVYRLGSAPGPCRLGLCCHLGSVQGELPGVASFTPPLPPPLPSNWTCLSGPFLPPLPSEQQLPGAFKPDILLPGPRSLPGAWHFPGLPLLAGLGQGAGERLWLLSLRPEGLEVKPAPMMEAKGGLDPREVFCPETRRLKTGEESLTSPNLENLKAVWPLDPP
# Summary of the method: as §1
# [13] = molecular target: T8, ETS2 (Homo sapiens, UniProt P15036 1-469); details: protein: recombinant; tags: N-terminal GST; dsDNA, one strand shown
# T8 sequence: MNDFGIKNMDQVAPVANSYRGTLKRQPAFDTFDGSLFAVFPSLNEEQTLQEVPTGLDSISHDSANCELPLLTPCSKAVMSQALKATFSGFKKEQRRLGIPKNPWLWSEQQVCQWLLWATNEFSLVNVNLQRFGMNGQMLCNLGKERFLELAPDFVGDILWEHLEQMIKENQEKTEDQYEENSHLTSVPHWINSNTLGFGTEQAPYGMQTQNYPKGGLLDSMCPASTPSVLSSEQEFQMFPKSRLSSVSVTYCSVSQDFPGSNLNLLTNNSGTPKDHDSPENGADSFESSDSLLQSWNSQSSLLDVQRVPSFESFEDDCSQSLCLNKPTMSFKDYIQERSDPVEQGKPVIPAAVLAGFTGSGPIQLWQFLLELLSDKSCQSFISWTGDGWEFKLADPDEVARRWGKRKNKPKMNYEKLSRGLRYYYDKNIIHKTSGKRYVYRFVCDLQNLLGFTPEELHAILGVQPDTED
# Summary of the method: as §1
# [14] = molecular target: T9, SPDEF (Homo sapiens, UniProt O95238 1-335); details: protein: recombinant; tags: N-terminal GST; dsDNA, one strand shown
# T9 sequence: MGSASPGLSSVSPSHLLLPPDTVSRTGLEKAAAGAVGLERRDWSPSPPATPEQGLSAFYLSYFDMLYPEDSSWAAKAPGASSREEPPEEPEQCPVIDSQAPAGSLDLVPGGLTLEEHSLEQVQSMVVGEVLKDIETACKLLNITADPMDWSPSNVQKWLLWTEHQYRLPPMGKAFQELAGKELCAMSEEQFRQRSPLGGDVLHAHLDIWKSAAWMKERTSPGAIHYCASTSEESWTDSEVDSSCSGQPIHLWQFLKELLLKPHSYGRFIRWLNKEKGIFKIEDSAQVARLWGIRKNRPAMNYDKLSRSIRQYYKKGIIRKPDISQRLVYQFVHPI
# Summary of the method: as §1
# [15] = molecular target: T10, ETV7 (Homo sapiens, UniProt Q9Y603 1-341); details: protein: recombinant; tags: N-terminal GST; dsDNA, one strand shown
# T10 sequence: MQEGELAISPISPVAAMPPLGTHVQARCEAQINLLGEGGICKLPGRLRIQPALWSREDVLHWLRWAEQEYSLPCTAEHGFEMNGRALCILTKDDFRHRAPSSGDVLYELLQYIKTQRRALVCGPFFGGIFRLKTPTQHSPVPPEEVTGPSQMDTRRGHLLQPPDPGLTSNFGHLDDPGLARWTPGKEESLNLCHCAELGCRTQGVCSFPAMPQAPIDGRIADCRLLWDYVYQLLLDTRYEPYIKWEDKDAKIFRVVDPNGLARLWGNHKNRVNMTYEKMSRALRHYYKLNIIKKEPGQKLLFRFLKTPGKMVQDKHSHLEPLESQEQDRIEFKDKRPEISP
# Summary of the method: as §1
# [16] = molecular target: T11, ELF5 (Homo sapiens, UniProt Q9UKW6-2 1-255); details: protein: recombinant; tags: N-terminal GST; dsDNA, one strand shown
# T11 sequence: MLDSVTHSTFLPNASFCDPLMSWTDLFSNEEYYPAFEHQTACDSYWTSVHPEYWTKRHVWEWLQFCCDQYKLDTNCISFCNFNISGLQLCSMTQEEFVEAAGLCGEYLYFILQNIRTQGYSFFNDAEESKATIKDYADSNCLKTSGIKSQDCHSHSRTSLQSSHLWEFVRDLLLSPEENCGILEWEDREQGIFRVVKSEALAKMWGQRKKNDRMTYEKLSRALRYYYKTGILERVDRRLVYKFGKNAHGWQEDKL
# Summary of the method: as §1
# [17] = molecular target: T12, ETV3 (Homo sapiens, UniProt P41162-2 1-143); details: protein: recombinant; tags: N-terminal GST; dsDNA, one strand shown
# T12 sequence: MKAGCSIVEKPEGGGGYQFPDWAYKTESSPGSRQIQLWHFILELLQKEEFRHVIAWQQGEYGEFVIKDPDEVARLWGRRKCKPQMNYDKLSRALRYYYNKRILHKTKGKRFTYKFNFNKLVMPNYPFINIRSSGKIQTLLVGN
# Summary of the method: as §1
# [18] = molecular target: ETV6 (Homo sapiens, UniProt P41212 1-452); details: protein: recombinant; tags: N-terminal GST; dsDNA, one strand shown
# Summary of the method: as §1
# Sequence of ETV5 (P41161 whole entry): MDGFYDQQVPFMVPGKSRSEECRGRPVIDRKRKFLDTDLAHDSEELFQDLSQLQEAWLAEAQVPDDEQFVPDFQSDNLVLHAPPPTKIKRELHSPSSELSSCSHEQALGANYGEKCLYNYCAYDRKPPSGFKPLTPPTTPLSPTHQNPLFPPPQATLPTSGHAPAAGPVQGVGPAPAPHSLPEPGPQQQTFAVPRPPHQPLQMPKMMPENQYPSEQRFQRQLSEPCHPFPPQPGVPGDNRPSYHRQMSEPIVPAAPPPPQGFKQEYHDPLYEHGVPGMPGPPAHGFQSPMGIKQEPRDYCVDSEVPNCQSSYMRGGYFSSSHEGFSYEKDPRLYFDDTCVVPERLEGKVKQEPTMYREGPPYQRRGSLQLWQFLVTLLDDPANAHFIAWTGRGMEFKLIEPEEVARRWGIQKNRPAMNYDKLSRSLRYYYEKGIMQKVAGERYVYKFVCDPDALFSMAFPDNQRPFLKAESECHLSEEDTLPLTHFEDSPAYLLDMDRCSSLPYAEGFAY
# Sequence of ETV1 (P50549 whole entry): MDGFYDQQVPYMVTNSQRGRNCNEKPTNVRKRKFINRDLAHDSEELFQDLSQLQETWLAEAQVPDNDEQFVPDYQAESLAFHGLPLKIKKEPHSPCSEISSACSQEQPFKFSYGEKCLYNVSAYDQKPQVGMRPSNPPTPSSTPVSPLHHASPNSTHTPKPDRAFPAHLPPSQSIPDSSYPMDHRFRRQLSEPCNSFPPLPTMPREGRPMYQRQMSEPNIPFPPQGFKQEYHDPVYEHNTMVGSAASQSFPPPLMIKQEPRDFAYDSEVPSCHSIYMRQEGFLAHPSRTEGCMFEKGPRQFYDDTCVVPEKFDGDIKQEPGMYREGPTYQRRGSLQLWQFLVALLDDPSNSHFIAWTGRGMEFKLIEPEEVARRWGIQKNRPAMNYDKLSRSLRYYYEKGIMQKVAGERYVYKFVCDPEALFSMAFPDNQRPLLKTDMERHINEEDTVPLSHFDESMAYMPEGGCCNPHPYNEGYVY
# Sequence of CRX (O43186 whole entry): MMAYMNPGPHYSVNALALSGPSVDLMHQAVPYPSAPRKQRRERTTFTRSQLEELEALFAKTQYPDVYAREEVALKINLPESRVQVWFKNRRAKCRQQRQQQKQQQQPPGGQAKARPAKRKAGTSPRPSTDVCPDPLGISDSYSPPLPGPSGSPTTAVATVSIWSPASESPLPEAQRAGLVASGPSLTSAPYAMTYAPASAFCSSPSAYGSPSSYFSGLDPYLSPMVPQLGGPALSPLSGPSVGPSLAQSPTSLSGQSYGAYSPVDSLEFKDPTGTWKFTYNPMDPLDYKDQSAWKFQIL
# Sequence of ELF4 (Q99607 whole entry): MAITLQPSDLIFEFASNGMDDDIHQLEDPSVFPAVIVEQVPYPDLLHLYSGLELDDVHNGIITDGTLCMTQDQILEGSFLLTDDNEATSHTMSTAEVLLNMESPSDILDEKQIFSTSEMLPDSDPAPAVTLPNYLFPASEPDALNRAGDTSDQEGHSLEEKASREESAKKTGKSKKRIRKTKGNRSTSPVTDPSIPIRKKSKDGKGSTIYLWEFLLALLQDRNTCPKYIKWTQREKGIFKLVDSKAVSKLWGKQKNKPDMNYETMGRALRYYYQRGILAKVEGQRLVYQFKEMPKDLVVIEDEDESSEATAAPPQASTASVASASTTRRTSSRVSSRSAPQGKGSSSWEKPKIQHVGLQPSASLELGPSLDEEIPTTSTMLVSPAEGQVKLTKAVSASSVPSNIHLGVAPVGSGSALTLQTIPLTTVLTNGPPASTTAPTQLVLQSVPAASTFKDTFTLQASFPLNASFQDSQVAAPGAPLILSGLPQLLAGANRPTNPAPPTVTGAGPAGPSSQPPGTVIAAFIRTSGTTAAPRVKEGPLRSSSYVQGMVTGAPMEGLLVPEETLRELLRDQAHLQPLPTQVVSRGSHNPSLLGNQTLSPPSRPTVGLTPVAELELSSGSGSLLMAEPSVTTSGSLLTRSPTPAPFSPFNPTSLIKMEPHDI
# Sequence of ETV6 (P41212 whole entry): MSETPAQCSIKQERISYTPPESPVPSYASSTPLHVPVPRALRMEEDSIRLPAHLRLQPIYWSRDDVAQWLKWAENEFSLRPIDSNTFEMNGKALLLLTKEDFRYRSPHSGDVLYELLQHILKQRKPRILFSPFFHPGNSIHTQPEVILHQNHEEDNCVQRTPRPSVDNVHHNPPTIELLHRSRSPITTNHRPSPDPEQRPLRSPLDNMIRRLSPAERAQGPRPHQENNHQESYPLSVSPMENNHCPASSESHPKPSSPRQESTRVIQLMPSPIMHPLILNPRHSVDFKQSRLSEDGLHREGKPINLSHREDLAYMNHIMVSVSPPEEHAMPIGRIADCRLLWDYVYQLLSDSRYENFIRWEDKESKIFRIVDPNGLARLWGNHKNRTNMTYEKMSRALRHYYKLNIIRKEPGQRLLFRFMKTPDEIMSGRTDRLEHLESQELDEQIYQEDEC
# Sequence of HSF1 (Q00613 whole entry): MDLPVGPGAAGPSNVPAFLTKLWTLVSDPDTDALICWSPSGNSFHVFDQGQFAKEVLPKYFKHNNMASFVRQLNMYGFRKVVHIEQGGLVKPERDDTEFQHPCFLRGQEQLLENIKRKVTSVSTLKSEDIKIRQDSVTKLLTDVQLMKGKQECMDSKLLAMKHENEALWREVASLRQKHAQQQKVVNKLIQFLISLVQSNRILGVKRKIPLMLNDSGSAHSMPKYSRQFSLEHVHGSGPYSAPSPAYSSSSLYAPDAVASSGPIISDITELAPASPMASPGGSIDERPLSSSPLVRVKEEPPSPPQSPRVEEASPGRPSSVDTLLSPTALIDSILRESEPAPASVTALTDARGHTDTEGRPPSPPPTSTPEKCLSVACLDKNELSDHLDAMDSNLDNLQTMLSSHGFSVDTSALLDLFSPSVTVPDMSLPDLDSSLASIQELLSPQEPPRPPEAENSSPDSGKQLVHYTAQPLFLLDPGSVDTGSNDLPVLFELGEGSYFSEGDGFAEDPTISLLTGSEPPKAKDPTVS
sequence,measurement,setting,value
CTCCGC,binding signal,[1],"1.43 fold enrichment (6-mer frequency, TF over GST control)"
same,binding signal,[2],"1.52 fold enrichment (6-mer frequency, TF over GST control)"
same,binding signal,[3],"1.15 fold enrichment (6-mer frequency, TF over GST control)"
same,binding signal,[4],"1.51 fold enrichment (6-mer frequency, TF over GST control)"
same,binding signal,[5],"1.67 fold enrichment (6-mer frequency, TF over GST control)"
same,binding signal,[6],"1.39 fold enrichment (6-mer frequency, TF over GST control)"
same,binding signal,[7],"1.57 fold enrichment (6-mer frequency, TF over GST control)"
same,binding signal,[8],"1.38 fold enrichment (6-mer frequency, TF over GST control)"
same,binding signal,[9],"1.3 fold enrichment (6-mer frequency, TF over GST control)"
same,binding signal,[10],"1.56 fold enrichment (6-mer frequency, TF over GST control)"
same,binding signal,[11],"1.47 fold enrichment (6-mer frequency, TF over GST control)"
same,binding signal,[12],"1.56 fold enrichment (6-mer frequency, TF over GST control)"
same,binding signal,[13],"1.52 fold enrichment (6-mer frequency, TF over GST control)"
same,binding signal,[14],"1.54 fold enrichment (6-mer frequency, TF over GST control)"
same,binding signal,[15],"1.31 fold enrichment (6-mer frequency, TF over GST control)"
same,binding signal,[16],"1.48 fold enrichment (6-mer frequency, TF over GST control)"
same,binding signal,[17],"1.59 fold enrichment (6-mer frequency, TF over GST control)"
same,binding signal,[18],"1.44 fold enrichment (6-mer frequency, TF over GST control)"
